From PubChem BioAssay
APOBEC3A inh = APOBEC3A ssDNA deaminase inhibitors, primary screen, selectivity assay for APOBEC3G inhibitor project, biochemical, FAM/TAMRA oligo cleavage fluorescence; inhibition, % at 20 µM; 330,000 tested, 0.41% active; recombinant A3A, FAM/TAMRA ssDNA deamination fluorescence; AID 493011, 2011; DNA dC->dU-editing enzyme APOBEC-3A (Homo sapiens), P31941;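 active = at least 40% inhibition at 20 µM here, with at most 30% in a related deaminase screen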;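 note: plate controls were A3A with DMSO for no effect and wells lacking A3A enzyme for full effect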
APOBEC3G inh = APOBEC3G DNA deaminase inhibitors, primary screen, biochemical, fluorescence, single-stranded DNA substrate, uHTS. 330,000 tested, 0.28% active. inhibition, % at 20 µM. DNA dC->dU-editing enzyme APOBEC-3G (Homo sapiens), Q9HC16. AID 493012, 2011. recombinant A3G, ssDNA deamination FAM/TAMRA fluorescence;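 active = inhibition of at least 40% at 20 µM, with no more than 30% in the related APOBEC3A deaminase screen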;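 note: plate controls were DMSO wells with A3G for no effect and wells lacking A3G enzyme for full effect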
ADAM17 inh = ADAM17 inhibitors, primary screen, biochemical, QFRET; Disintegrin and metalloproteinase domain-containing protein 17 (Homo sapiens), P78536; AID 720648, 2013; 370,000 tested, 0.83% active; inhibition, % at 6.95 µM; recombinant ADAM17, EDANS/DABCYL FRET peptide cleavage;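 active = inhibition above the mean of compounds lying between control limits plus 3 SD, set per campaign, cut at about 8.5% in these data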;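 note: 0% = DMSO-only wells as the low control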
Target sequence (P78536 215-824 limits assumed): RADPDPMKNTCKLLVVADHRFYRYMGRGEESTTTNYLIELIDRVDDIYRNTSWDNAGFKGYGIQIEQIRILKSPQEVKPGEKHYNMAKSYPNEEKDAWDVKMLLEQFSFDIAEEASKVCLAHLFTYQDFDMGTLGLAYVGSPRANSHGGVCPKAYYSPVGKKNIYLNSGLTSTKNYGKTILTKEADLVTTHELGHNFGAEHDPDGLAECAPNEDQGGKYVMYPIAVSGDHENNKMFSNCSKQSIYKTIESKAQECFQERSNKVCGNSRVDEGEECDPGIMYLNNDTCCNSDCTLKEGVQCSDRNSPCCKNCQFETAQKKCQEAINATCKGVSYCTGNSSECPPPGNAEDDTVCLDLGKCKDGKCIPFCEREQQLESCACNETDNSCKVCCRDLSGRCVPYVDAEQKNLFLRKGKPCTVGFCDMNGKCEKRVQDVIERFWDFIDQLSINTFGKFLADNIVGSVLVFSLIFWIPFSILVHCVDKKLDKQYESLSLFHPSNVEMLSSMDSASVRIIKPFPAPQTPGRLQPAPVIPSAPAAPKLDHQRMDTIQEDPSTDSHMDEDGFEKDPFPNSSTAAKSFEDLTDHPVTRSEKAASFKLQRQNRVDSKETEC
NRP1-CendR mod = modulators of CendR peptide binding to NRP-1, primary screen, biochemical, fluorescence polarization, uHTS. Neuropilin-1 (Homo sapiens), O14786. FAM-RPARPAR peptide binding to NRP-1. inhibition, % at 25 µM. 360,000 tested, 0.85% active;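 active = inhibition or corrected inhibition above about 18%, plus a signal ratio from 0.5 to 1.5, limit read from the data, passing the limit was not always enough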
ADAM10 inh = human ADAM10 inhibitors, primary screen, biochemical, QFRET, HTS | recombinant ADAM10, EDANS/DABCYL FRET peptide cleavage, 3 h | inhibition, % at 7 µM | 370,000 tested, 0.62% active | AID 720582, 2013;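 active = inhibition above a per-campaign cutoff equal to the mean of compounds falling between control-based bounds plus 3 SD, cut at about 20% in these data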;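 note: 0% = DMSO wells while the 100% control is not disclosed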
APOBEC3G confirm = APOBEC3G deaminase inhibitor retest, confirmation, biochemical, fluorescence, single-stranded DNA substrate, single concentration | recombinant A3G ssDNA deaminase, UDG/FAM-TAMRA fluorescence | 890 tested, 72% active | inhibition, % at 20 µM | shares compounds with APOBEC3G inh;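 active = inhibition reaching a set limit in any replicate at 20 µM, the limit being 80% of the first screen's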
UDG ctr A3G = E. coli UDG inhibitors, confirmation, counter-screen for APOBEC3G inhibitor project, biochemical, single concentration, fluorescence, FAM/TAMRA oligo | AID 504715, 2011 | inhibition, % at 20 µM | 710 tested, under 10 active | UDG counterscreen | shares compounds with APOBEC3G inh;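 active = compounds giving 40% or more inhibition at 20 µM in any one of the three replicates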;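 note: plate controls were DMSO wells with UDG and oligo for no effect and DMSO wells lacking both for full effect; inhibitors lower the FAM signal released by uracil excision and alkaline cleavage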
* = called active by the depositor; . = no result given; ! = repeats disagree. A selection: hits, their analogues and other compounds. The true share with any hit is near 2.4%.

SMILES	APOBEC3A inh	APOBEC3G inh	ADAM17 inh	NRP1-CendR mod	ADAM10 inh	APOBEC3G confirm	UDG ctr A3G
COC(=O)C[C@H]1CC[C@H]2[C@H](COc3ccc(NC(=O)c4ccccc4F)cc3C(=O)N2C)O1	.	.	-3	.	-1	.	.
Nc1c(C(=O)N2CCCCC2)sc(=S)n1-c1ccccc1	1	56*	-1	0	2	27	.
N#Cc1cc2c([nH]c1=S)CCCC2	2	67*	-2	-2	-7	78*	3
CC(C)(C)c1cc(C(=S)N2CCN(CCO)CC2)cc(C(C)(C)C)c1O	3	61*	-6	-10	-6	56*	-5
Cc1c(/C=N/Nc2ccc(F)cc2)c(O)n(C)c(=O)c1C#N	-1	64*	2	-6	-4	-1	-3
CC(/C=N/n1c(-c2ccncc2)n[nH]c1=S)=C\c1ccco1	-1	66*	-4	-93	-13	90*	5
Cc1cc(NS(=O)(=O)c2ccc(NC(=O)Cc3ccc(Cl)c(F)c3)cc2)no1	.	.	-5	.	-10	.	.
CCCC(C)c1nnc(NC(=O)c2cc(C(=O)OC)cc([N+](=O)[O-])c2)s1 (centres undefined)	10	60*	-3	-1	2	73*	1
O=C(CNC(c1ccccc1)c1ccccc1)Nc1ccccc1Br	-4	50*	-1	10	7	-6	0
COC(=O)Cc1ccc2sc(-c3ccccc3)nc2c1	-1	-1	-2	1	-4	.	.
Cn1c(SCC(=O)Nc2ccccc2F)nc2c(c1=O)SCC2	7	8	0	12	1	.	.
Cc1cc(-c2n[nH]c(=S)n2/N=C/c2cccc([N+](=O)[O-])c2)n[nH]1	-2	65*	0	-6	4	73*	-2
O=C(CCC(=O)OCC(=O)c1ccc(Cl)cc1Cl)Nc1cccc2cccnc12	-2	54*	1	-4	-3	-4	-1
COC(=O)[C@]12C[C@H](CC(=O)NCC3CCCCC3)C(=O)N(Cc3ccc4c(c3)OCO4)C1=C[C@H](C(C)C)O[C@@H]2C1CC1	.	.	0	.	2	.	.
CCOC(=O)c1ccc(NC(=O)CC2Sc3ncnn3C2=O)cc1 (centres undefined)	-3	42*	0	0	-9	50*	1
CCOC(=O)C1=C(C)N(c2ccc(OC)cc2)C(=O)/C1=C\c1ccc(O)c(OCC)c1	0	67*	0	-2	3	3	.
S=c1[nH]c2ccccc2n1Cc1ccccc1	-2	50*	2	8	2	54*	1
Cc1ccsc1/C=N/n1c(-c2ccncc2)n[nH]c1=S	-11	52*	-2	13	-5	75*	-3
OCc1ccccc1SSc1ccccc1CO	1	44*	-4	8	-10	51*	-3
c1ccc(CCc2nn3c(C4COc5ccccc5O4)nnc3s2)cc1 (centres undefined)	2	48*	-3	11	3	31*	3
CC1(C)Oc2ccc3ccc(=O)oc3c2/C(=C/O)C1=O	-4	17	-147	-13	-342	.	.
CC(C)(C)OC(=O)NCc1cc2c(cc1/C=C/S(=O)(=O)NC1CCCC1)OCO2	.	.	-21	.	-77	.	.
O=C(N[C@H](C(=O)N1CCC[C@H]1C(=O)NCc1ccccc1)c1ccccc1)C1CCCC1	.	.	-2	.	-1	.	.
COC(=O)[C@H](CC(C)C)N(CCCc1cn(CC2CCCCC2)nn1)S(=O)(=O)c1ccc(F)cc1Br	.	.	6	.	14	.	.
Cc1cc(C)c(N=C2SCC(=O)N2Cc2ccco2)c(C)c1	-5	-1	1	4	-3	.	.
SMILES	APOBEC3A inh	APOBEC3G inh	ADAM17 inh	NRP1-CendR mod	ADAM10 inh	APOBEC3G confirm	UDG ctr A3G
COc1cccc(OCCn2cc(C(=O)c3ccco3)c3ccccc32)c1	0	-3	3	-12	3	.	.
Cc1ccc(-n2c(N)c(C(=O)N3CCCCC3)sc2=S)cc1	-2	37	-1	3	0	.	.
CCc1ccc(CN2CCC(C(=O)Nc3ccc(Oc4ccccc4)nc3)CC2)o1	1	41*	-1	14	1	0	.
COc1cccc(N2CCN(Cc3ccco3)CC2)c1	-9	-4	-3	1	-2	.	.
COc1ccc(S(=O)(=O)NN(C)C)cc1N(C)S(=O)(=O)c1ccc(Cl)cc1	-4	-2	1	-15	-1	.	.
CCOC(=O)N1CCN(C(=O)C[C@H]2C[C@@]3(C(=O)OC)C(=C[C@H](COCc4ccccc4)O[C@@H]3C)N(CCC3=CCCCC3)C2=O)CC1	.	.	4	.	2	.	.
CCCCNC(=O)C[C@H]1C[C@@]2(C(=O)OC)C(=C[C@H](C(C)(C)C)O[C@@H]2C)N(Cc2ccccc2)C1=O	.	.	1	.	-3	.	.
COC(=O)C(Cc1ccc(O)cc1)NS(=O)(=O)Cc1ccccc1 (centres undefined)	.	.	-1	.	-1	.	.
Oc1ccc(Nc2ccccc2F)c2cccnc12	.	.	1	.	5	.	.
NNC(=O)Nc1cccc(C(F)(F)F)c1	3	57*	-2	6	-4	-2	.
COc1ccc(-n2c(=S)[nH]c3c(sc(=S)n3-c3ccccc3)c2=O)c(OC)c1	3	44*	-3	-6	-3	36*	-3
COc1ccc(OC)c(CCNC(=O)Cn2nc(C)c3c(C)n(-c4ccc(C)cc4)nc3c2=O)c1	-3	-5	-5	20	-10	.	.
COc1ccc(NC(=O)CN2C(=O)/C(=C3\SC(=S)N(CCC(=O)O)C3=O)c3ccccc32)cc1	-1	53*	.	16	.	71*	5
Cc1ccccc1N=Cc1cccc(O)c1O	10	70*	.	2	.	51*	.
COC(=O)C1=C(C)N(Cc2ccc(F)cc2)C(=S)NC1c1cccc(OC)c1 (centres undefined)	.	.	3	.	15	.	.
S=c1[nH]nc(COc2ccccc2)n1/N=C/c1ccccn1	-4	55*	5	-2	-3	86*	1
CCOC(=O)c1c2c3c(cccc3[nH]c1=O)C(=O)c1ccccc1-2	-3	53*	-4	-7	-1	1	-2
CC(=O)c1ccc(NC(=O)C(C)OC(=O)CCCN=C2NS(=O)(=O)c3ccccc32)cc1 (centres undefined)	4	7	2	4	4	.	.
